Screening results: PubChem BioAssay, several laboratories
SSB-PriA inh: blocks PriA binding to SSB C-terminal tail | inhibition, % at 33 µM | 0.6% of 430,000 active | AlphaScreen SSBct-PriA binding, biotinylated peptide | AID 1272365; in the data active = inhibition mostly above about 37%, no sharp cut-off; inactive = mostly below about 20%;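 note: plate controls were negative control peptide for no effect and reference peptide for full effect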
BoNT-F LC inh: blocks Botulinum neurotoxin F light chain protease; 0.22% of 360,000 active; inhibition, % at 10 µM; Multiplex microsphere protease cleavage assay, flow cytometry; AID 588497; in the data active = inhibition above about 35%, passing the limit was not always enough; inconclusive = no clear call, values can overlap the other calls; note: plate controls were buffer without enzyme for full effect and enzyme alone for no effect
BoNT A protease: BoNT A light chain protease inhibition; multiplex microsphere protease substrate cleavage, flow cytometry; inhibition, % at 10 µM; 0.17% of 360,000 active; note: plate controls were buffer without enzyme for full effect and enzyme alone for no effect
Anthrax LF inh2: anthrax lethal factor protease inhibition | inhibition, % at 10 µM | P15917 | 0.12% of 360,000 active | multiplex microsphere protease cleavage assay, LF; note: plate controls were buffer without enzyme for full effect and enzyme alone for no effect
MazEF act: MazEF (E. coli) toxin RNase activation; P0AE70; FAM/BHQ RNA-DNA oligo cleavage fluorescence, 5 h; activation, % at 20 µM; 0.32% of 350,000 active; in the data active = activation above about 50%
Target sequence (P0AE70 whole entry, looked up): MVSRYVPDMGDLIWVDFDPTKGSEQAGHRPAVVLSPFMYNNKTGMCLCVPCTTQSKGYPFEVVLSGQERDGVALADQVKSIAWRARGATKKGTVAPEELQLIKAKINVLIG
Autofluor counter: compound fluorescence in toxin protease inhibitor counterscreen. fluorescence intensity (concentration not given with the values). 3.1% of 360,000 active. compound autofluorescence counterscreen, microsphere flow cytometry; hits give high values; in the data active = fluorescence intensity above about 16000; inconclusive = no clear call, values can overlap the other calls
Active calls of the source: *; ? = inconclusive; . = no result shown; + = active, no number. Hits are enriched below; roughly 3.3% of the tested compounds scored in any of these assays. Cut-off read from the data, not from the text of the source, unless noted: active = inhibition above about 30%; inconclusive = no clear call, values can overlap the other calls; inactive = below that.

SMILES	SSB-PriA inh	BoNT-F LC inh	BoNT A protease	Anthrax LF inh2	MazEF act	Autofluor counter
COC(=O)c1ccc(NC(=O)CSc2nncn2C)cc1	1	-3	0	-2	0	3882
COc1ccc(NC(=O)CSc2nc(-c3ccccc3F)nc3c2c(=O)n(C)c(=O)n3C)c(OC)c1	-11	.	.	.	.	.
Cc1cnc(C(=O)OCC(=O)C23CC4CC(CC(C4)C2)C3)cn1	-35	-2	-3	1	-12	4842
COc1cc(NC(=O)CN2CC(c3ccccc3)CC2=O)cc(OC)c1 (centres undefined)	4	0	0	-5	13	5866
CC(=O)N1CCc2c(sc(NC(=O)Cc3ccccc3)c2C(N)=O)C1	115*	-2	-1	6	-35	6231
CCCCNC(=O)c1ccccc1C(=O)NCCCC	-16	-9	-1	5	1	9474
CCN1/C(=C/c2ccc3cc(C)ccc3[n+]2CC)Sc2ccccc21	43	-28	78*	22	69*	6257
COc1ccc2[nH]c(=O)c(CN(C(=O)NC3CCCCC3)C3CCCCC3)cc2c1	-4	-4	0	2	3	10095
C=CCc1c(C)nc(C)nc1NN=Cc1ccc([N+](=O)[O-])cc1	-1	.	.	.	.	.
COc1ccccc1NC(=O)CSc1ccc(-c2ccncc2)nn1	18	.	.	.	.	.
COc1ccc(-c2csc(N(Cc3ccco3)C(=O)c3cccs3)n2)cc1	-6	-8	-1	-10	64*	4258
CCOC(=O)C1(S(=O)(=O)c2ccc(Cl)cc2)CCN(Cc2ccc(Cl)cc2)CC1	-19	-1	1	-6	-14	23017*
S=c1[nH]nc(-c2ccccn2)n1N=Cc1ccccc1	74*	.	.	.	.	.
CC1=CC(=C2C(=O)c3ccccc3C2=O)C=C(C)O1	-3	3	8	4	7	2431
CC(=O)Nc1ccc(NC(=O)C(C)OC(=O)CCC2CCCCC2)cc1 (centres undefined)	-5	0	0	-4	-2	5221
O=C(Nc1ccccc1)OCN1C(=O)c2ccccc2C1=O	-4	-6	-2	-2	2	17484*
O=C(COC(=O)c1ccccc1N1C(=O)C2C3CCC(C3)C2C1=O)c1ccccc1 (centres undefined)	-14	3	0	1	5	2939
COc1ccc(Cn2nnnc2C(c2cc3cccc(C)c3[nH]c2=O)N2CCN(C)CC2)cc1 (centres undefined)	-4	-6	-1	-8	6	3345
Cc1cc(C(=O)Nc2ccc(Nc3ccccc3)cc2)ccc1[N+](=O)[O-]	54*	?	2	-26	29	3154
COc1ccc(NC(=O)C2CC(=O)NC3=C2C(=O)CC(C)(C)C3)cc1 (centres undefined)	-4	-4	-3	-8	-3	23174*
O=C(CN1CCCCC1)N/N=C/c1ccc(Cl)cc1Cl	.	42*	3	3	5	3971
O=C1/C(=C\c2ccc(Cl)c(Cl)c2)N2CCC1CC2	-1	?	-6	32*	-3	3325
Cc1ccccc1OCCCN1CCCC1	0	13	?	-21	-6	17560*
O=S(=O)(NCCOc1ccccc1)c1ccc(OC(F)(F)F)cc1	-11	.	.	.	.	.
COc1ccccc1OCC(=O)Nc1ccc2c(c1)CN(C(=O)C1CC1)CC2	1	.	.	.	.	.
SMILES	SSB-PriA inh	BoNT-F LC inh	BoNT A protease	Anthrax LF inh2	MazEF act	Autofluor counter
COc1cccc(/C=C2\N=C(C3CCCCC3)OC2=O)c1OC	5	-2	0	-4	9	4068
CCCOc1ccc(C(O)=C2C(=O)C(=O)N(CCCn3ccnc3)C2c2ccco2)cc1 (centres undefined)	-12	.	.	.	.	.
Cc1cc(N2CCOCC2)nc2ccc(NC(=O)CCC(=O)N3CCC(C)CC3)cc12	10	0	2	-2	7	19171*
Brc1ccc(-c2nn3c(-c4ccccn4)nnc3s2)o1	93*	2	-2	-7	0	10850
COc1cc(C(=O)Oc2cc(N)n(S(=O)(=O)c3ccc(F)cc3)n2)cc(OC)c1OC	-10	-3	-2	1	245*	6650
CCCN1CCN(CCCNC(=O)c2ccc3nc(N4CCCCC4)sc3c2)CC1	100*	-4	-1	-6	4	4834
O=C(CSc1cn(CCNC(=O)c2cccs2)c2ccccc12)Nc1ccc(F)cc1F	-4	.	.	.	.	.
Cc1cc(C)cc(NC(=O)CSc2nnc(-c3ccccc3C)o2)c1	-31	0	?	-8	5	19314*
CCCCNC(=O)c1c(N)n(CCCOC)c2nc3ccccc3nc12	-26	-4	3	6	-6	21009*
COc1ccccc1OCC(=O)Nc1ccc(-c2nnc(-c3ccco3)o2)cc1	-5	2	-2	-1	4	4806
COc1ccc(-n2c(SC)nc3sc4c(c3c2=O)CCN(C)C4)cc1	5	-17	12	-13	5	3666
